Screening data: PubChem, University of Kansas High Throughput Screening Laboratory
Sampled rows, rich in hits. Any-hit rate of the full collection: about 3.6%.
mHTT-CaM PPI inh: mutant huntingtin-calmodulin interaction inhibitors – biochemical, AlphaScreen, primary screen; AlphaScreen His-mHTT/GST-CaM binding, luminescence; inhibition, % at 15 µM; AID 1671202, 2021; P42858; 3.6% of 190,000 active;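 also: 0% = both proteins with DMSO and 100% = one protein alone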
Pf apPOL inh: Pf-apPOL inhibitors, biochemical, fluorescence; Recombinant Pf-apPOL, molecular beacon fluorescence, 1.5 h; Plasmodium falciparum apicoplast DNA polymerase (apPOL); 0.25% of 210,000 active; inhibition, % at 10 µM; AID 1794808, 2022
An asterisk follows results filed as active; nt = not tested or not shown; ! = not confirmed by another sample. Rule as the data show it: active = inhibition above about 50%; inactive = the rest.

SMILES	mHTT-CaM PPI inh	Pf apPOL inh
COc1ccc(NC(=O)CCN2CCN(c3ccccc3)CC2)c(OC)c1	5.8	-8.0
O=C(NCCCN1CCOCC1)C1(c2cccs2)CCOCC1	-3.0	6.5
CCN(CC)CCC(c1cc(OC)c(OC)c(OC)c1)c1c(OC)cc(OC)c2c1OC(=O)CC2c1ccc(N(C)C)cc1 (centres undefined)	69.3*	-6.4
COc1ccc(C2CC(=O)Oc3cc(OC)c(OC)c(OC)c32)cc1 (centres undefined)	1.6	-1.0
COc1ccc(OC)c(NC(NC(=O)c2ccco2)C(=O)c2ccc(Cl)cc2)c1 (centres undefined)	67.0*	-5.5
O=C(NCc1ccco1)C1CN(C(=O)c2ccncc2)CC12CCCCC2 (centres undefined)	0.7	0.8
O=S(=O)(NCc1ccc2c(c1)OCO2)c1cc(Br)c(Br)s1	-6.0	-5.5
COc1cc(C2Nc3cccc4cccc(c34)N2)cc(OC)c1OC	28.1	8.9
Cc1ccc(S(=O)(=O)N=C2C=CC(=O)C=C2)cc1	46.0	-4.8
O=C1CC(c2ccccc2)Sc2ccccc2N1Cc1ccccc1 (centres undefined)	80.3*	-4.7
Cc1cc(O)c(NC(=O)c2ccccc2C)cc1C	-0.3	-5.9
COc1ccccc1/C=C1\C(=O)NN(c2ccccc2)C1=O	-1.0	-4.3
N#CCC(=O)c1ccc([N+](=O)[O-])cc1	98.5*	5.5
CNC(=O)c1cc2cc(Br)ccc2oc1=O	-1.0	-0.6
CC(CCc1ccccc1)Nc1nc(Cl)nc(NCCN2CCOCC2)n1 (centres undefined)	62.0*	2.1
COc1ccccc1Nc1ncc(-c2cccs2)s1	25.0	-0.5
CC(=O)Nc1ccc(/C=C2\OC(=O)c3c2cc(C)[nH]c3=O)cc1	2.0	-4.5
CCc1cc(C2CCCN2C(=O)CCc2ccccc2)on1 (centres undefined)	-5.3	2.9
O=C(Nc1nc(-c2ccccn2)cs1)c1ccc(S(=O)(=O)N2CCCCC2)cc1	100.0*	1.6
CN1CCC2(CC1)N=C(c1ccc(Br)cc1)CC(c1cc(Cl)ccc1O)N2 (centres undefined)	99.7*	-8.8
Cc1cc(C)c(S(=O)(=O)N2CCCC(C(F)(F)F)C2)c(C)c1 (centres undefined)	-51.0	-3.2
O=C(/C=C/c1ccccc1)Nc1c2c(nn1-c1ccc(Cl)cc1)CSC2	56.0*	-8.8
CC1CCCC(C)N1CC(O)COc1ccc(C23CC4CC(CC(C4)C2)C3)cc1 (centres undefined)	100.3*	-0.4
O=S(=O)(C1CC1)N1CCCC2(C1)Nc1ccccc1NC2=NCc1ccccc1 (centres undefined)	62.3*	-5.3
CC(C)Cn1cc2c3c(cccc31)CN(C(=O)c1ccncc1)CC2	55.5*	-1.2
SMILES	mHTT-CaM PPI inh	Pf apPOL inh
CCCn1c(NC(=O)c2ccco2)nc2ccccc21	30.9	-4.5
Cc1[nH]nc(NCCc2ccccc2)c1[N+](=O)[O-]	-1.1	-3.1
COc1cccc(C2N(c3nccs3)C(=O)C3CCCN32)c1 (centres undefined)	0.9	-5.2
O=C(CN1C(=O)C(c2ccccc2)=NC12CCCCCC2)Nc1ccc(F)cc1	-5.0	-3.9
Cc1ccc2c(c1)OCC(SCC(=O)Nc1ccc(F)c(Cl)c1)=N2	-1.6	-2.8
CCC(CC)C(=O)NC1CCCCCC1	-1.6	-2.1
c1ccc(CSc2nnc(SCc3ccccc3)s2)cc1	-39.4	-0.8
COc1cccc(C2=NN3C(C2)c2cccc(OC)c2OC3c2cc(OC)c(OC)c(OC)c2)c1 (centres undefined)	48.0	-22.4
O=C1NC(=Nc2ccc(Br)cc2)S/C1=C/c1ccc(O)cc1	23.0	-0.6
COc1cccc(N2C(=O)NC3CC2(C)Oc2ccc(Cl)cc23)c1 (centres undefined)	31.0	15.1
O=C1/C(=C\c2ccc(O)cc2)C(N2CCOCC2)=NN1c1ccc([N+](=O)[O-])cc1	84.0*	4.2
Cc1c(C(=O)Nc2ccc(Br)cc2)cccc1[N+](=O)[O-]	2.2	11.2
O=C(c1ccccc1)c1cc(Cl)ccc1NC=Cc1nnnn1-c1ccc(Cl)cc1	nt	-3.9
O=C1C(=O)N(Cc2ccccc2Cl)c2ccc(Br)cc21	86.0*	-2.2
CSc1ncc(Cl)c(C(=O)Nc2ccccc2C(F)(F)F)n1	-1.8	-9.6
OC(c1ccc2c(c1)OCO2)c1nccc2ccccc12 (centres undefined)	5.0	-6.6
CCNC(=O)C1Cc2ccccc2N2CCN(c3cnccn3)CC12 (centres undefined)	6.6	-1.1
Cc1cccc(C(=O)Nc2sc3c(c2C(=O)NCC2CCCO2)CCCC3)c1 (centres undefined)	-9.8	-3.8
CNC(=O)N1CCCC(c2cccc(C(=O)N3CCN(c4cccc(Cl)c4)CC3)c2)C1 (centres undefined)	97.7*	-7.0
COc1cccc(C2=NC(C)(C)NC(c3cc(Cl)ccc3O)C2)c1 (centres undefined)	100.0*	-3.5
Cc1ccc(S(=O)(=O)C2(C(=O)NCc3cccs3)CC2)cc1	-4.0	7.0
CCCCOc1ccc(NC(=O)CSc2cccc3cccnc23)cc1	8.0	0.7
O=[N+]([O-])c1cc(F)c(N2CCOCC2)cc1N1CCOCC1	3.8	-7.2
COc1ccc(OC)c(NC(=O)c2cc(S(=O)(=O)NCCc3ccccc3)ccc2F)c1	80.0*	0.4
Cc1cc2c(C(C)C)c(O)c(O)c(C=NCSN)c2c(O)c1-c1c(C)cc2c(C(C)C)c(O)c(O)c(C=NCSN)c2c1O	100.3*	nt
SMILES	mHTT-CaM PPI inh	Pf apPOL inh
CN(C)c1cccc(C(=O)N2CCC(CCOc3ccc(F)cc3)CC2)c1	93.4*	-1.5
CC(C)NC(=O)Nc1nc2c(s1)CN(C(=O)Nc1c(F)cccc1F)CC2	-8.8	0.1
N#Cc1c(NC(=O)/C=C/C(=O)O)sc2c1CCC2	-1.1	nt
COc1ccc(CCC(C)Nc2ccc(OC)cc2OC)cc1 (centres undefined)	85.1*	0.0
O=C(Cc1cccs1)N1CCCC(c2ccnc(Nc3cccc(F)c3)n2)C1 (centres undefined)	75.3*	-6.0
COc1ccc(-c2nc(NCc3ccccc3)c3ccccc3n2)cc1OC	14.0	-1.2
COc1ccc(NC(=O)N2CCCC3(C2)Nc2ccccc2NC3=NC(C)(C)C)c(C)c1 (centres undefined)	24.9	-6.9
Cc1ccc(-n2nc3c(c2NC(=O)C2CCCC2)CS(=O)C3)cc1 (centres undefined)	1.0	0.1
CSc1ccc(C2Nc3cccc4cccc(c34)N2)cc1	69.3*	nt
O=C(Cc1cccs1)Nc1cnc(N2CCCCCC2)nc1	12.5	-8.0
